Experimental data as given in PubChem BioAssay AID449762 (Southern Research Specialized Biocontainment Screening …, 2010).
Hit rate of the full screen: of about 330,000 compounds, about 1,900 (0.58%) were called active. About 4% were inconclusive and are not listed. These entries were drawn from the full list. Potency and affinity values are given separately. Unmarked numbers belong to inactive results. Rule as the data show it: inconclusive = inhibition above about 70% without an active follow-up result; inactive = below that. Where a SMILES comes first, the peptide text is derived from it. [ ]: non-standard residue; d: D form. The star is where a group is joined. ξ: configuration not given here. Cbz = O=C(OCc1ccccc1)*; ξS = NC(CO)C(=O)O

Assay: M. tuberculosis growth inhibition, HTS (AID 449762);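 also: bacterial growth assessed after seven days of incubation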
Details: M. tuberculosis H37Rv growth inhibition, 7H9 media; at 25 µM; active compounds read high

| Compound | inhibition |
| --- | --- |
| COc1ccc(NC(=O)C(C)N(C)Cc2ccc3ccccc3c2)cc1 (stereo not given) | 0.65% |
| NC(N)=NCCCC(NC(=O)c1ccccc1)C(=O)Nc1ccc2ccccc2c1 (stereo not given) | 69.1% |
| O=C(CSc1ccc2nnc(-c3ccc(F)cc3)n2n1)NCc1ccco1 | -4.01% |
| CC1(C)C([N+](=O)[O-])C(c2ccc(Cl)cc2)NC(c2ccc(Cl)cc2)C1[N+](=O)[O-] (stereo not given) | 61.2% |
| CCOc1ccc(NC(=O)CSc2ccc3nnc(-c4cccnc4)n3n2)cc1 | -11.5% |
| CCN(CC)C(=S)Nc1ccc(Cl)c(Cl)c1 | 7.74% |
| O=C(Cc1ccccc1)NNC(=O)Nc1ccc(Cl)c(Cl)c1 | 9.99% |
| Cc1ccc2nc(CSc3nnc(-c4ccncc4)n3C)cc(=O)n2c1 | -4.97% |
| CCc1nc(SCc2nnc(-c3ccc(C)cc3)o2)c2c(C)c(C)sc2n1 | -15.8% |
| O=C1NCC(c2ccccc2)C1C(=O)N/N=C/c1ccc(Cl)s1 (stereo not given) | -0.33% |
| O=C1NCC(c2ccccc2)C1C(=O)N/N=C\c1ccc(-c2cccc(Cl)c2Cl)o1 (stereo not given) | 24.5% |
| COCCNC(=O)C1CC2Cn3c(nc4cc(Cl)c(Cl)cc43)C2N1C (stereo not given) | 2.07% |
| O=C(NCC1CCCO1)c1cc([N+](=O)[O-])ccc1N1CCC(Cc2ccccc2)CC1 (stereo not given) | 32.2% |
| CCNC(=O)C(Cc1ccccc1)NC(=O)OCc1ccccc1 (stereo not given) | -4.3% |
| CCOC(=O)CNC(=O)C(CO)NC(=O)OCc1ccccc1 (stereo not given) (Cbz-[ξS]-Gly-OEt) | 5.25% |
| COc1cc(OC)cc(C(=O)N[C@H](C(=O)Nc2ccc(NC(C)=O)cc2)C(C)C)c1 | -0.98% |
| O=c1c(Cc2ccccc2)c(O)ccn1Cc1ccc2c(c1)OCO2 | 3.04% |
| O=C(Nc1cc(=O)[nH]c2ncnn12)c1ccco1 | -17.4% |
| O=C(Nc1cc(=O)[nH]c2nc(-c3ccccc3)nn12)c1ccc(Cl)cc1 | -2.49% |
| COCCN(C(=O)COC(=O)/C=C/c1ccc(C)o1)c1c(N)n(Cc2ccccc2)c(=O)[nH]c1=O | -11.7% |

| Compound | inhibition |
| --- | --- |
| COc1cccc2c1OCC(C(=O)O)C2 (stereo not given) | -0.01% |
| COc1ccccc1N1CCN(C(=O)C2CC=CCC2C(=O)O)CC1 (stereo not given) | -1.32% |
| Cc1ccc(C)c(NNC(=O)C(=O)NNc2cc(C)ccc2C)c1 | 52.8% |
| Cc1ccc(C)c(NC(=S)N(C)C)c1 | 1.85% |
| O=C(Nc1cccc(S(=O)(=O)N2CCCCC2)c1)c1ccc2ncsc2c1 | -3.33% |
| CC(=O)c1cccc(NC(=O)c2ccc(S(=O)(=O)N3CCCCC3)cc2)c1 | -2.95% |
| COc1ccc(N(C(=O)Cn2cnc3ccccc32)C(C(=O)NC2CCCCC2)c2ccccc2)cc1 (stereo not given) | 0.85% |
| COc1ccc(NS(=O)(=O)c2cccc(NC(=O)CNC(C)=O)c2)cc1 | 3.07% |
| Cc1ccc(C(O)c2nc3ccccc3n2C)cc1 (stereo not given) | 6.67% |
| CN1C(=O)Cn2c1nc1ccccc12 | 6.02% |
| Cc1cccc(C)c1NC(=S)N(CCN(C)C)C(C)c1ccccn1 (stereo not given) | -5.58% |
| CN(Cc1cccs1)C(=O)CCc1c[nH]c2ccccc12 | 4.68% |
| COC(=O)c1ccc(CSc2ncnc3ccccc23)o1 | -4.26% |
| COC(=O)c1ccc(CSc2nc(C(F)F)cc(C)c2C#N)o1 | -2.24% |
| O=C(NNc1ncnc2ccccc12)c1cccc(Cl)c1 | -0.01% |
| CN(Cc1cccc(F)c1)C(=O)c1cccc(S(=O)(=O)N2CCN(Cc3ccccc3)CC2)c1 | -18.2% |
| O=C(Nc1ccc(C(=O)NCc2ccc(F)cc2)cc1)C1=CSCCO1 | -4.67% |
| Cc1ccc(CNC(=O)c2ccc(NC(=O)C3=CSCCO3)cc2)cc1 | -1.39% |
| Cc1nc(-c2ccccc2)sc1C1(C)CC(c2ccc(C#N)cc2)=NO1 (stereo not given) | -2.7% |
| Cc1nc(-c2ccc(Cl)cc2)sc1C1(C)CC(c2ccc(Cl)cc2)=NO1 (stereo not given) | 0.85% |

| Compound | inhibition |
| --- | --- |
| c1ccc(-c2cc3ccccc3cn2)cc1 | 12.7% |
| Cc1cnc(NC2=NCCC2)s1 | 4.98% |
| CCCNC(=O)c1ccc(COc2ccc(C(C)(C)C)cc2)o1 | 1.87% |
| COc1ccccc1NC(=O)c1nn(-c2ccccc2)ccc1=O | 5.5% |
| CN(CC(=O)NC(=O)NCc1ccco1)Cc1nc2ccccc2c(=O)[nH]1 | -5.09% |
| O=C(OC(C(=O)NCc1ccc2c(c1)OCO2)c1ccccc1F)c1ccco1 (stereo not given) | 2.01% |
| COc1ccccc1C(=O)N/N=C(\C)CC(=O)Nc1ccc2c(c1)OCCO2 | 1.17% |
| C/C(CC(=O)Nc1ccc2c(c1)OCCO2)=N\NC(=O)c1ccccc1Cl | 5.1% |
| CC(C)(C)c1ccc(C(=O)NCCCNC(=O)c2ccccn2)cc1 | 8.46% |
| COC(=O)c1c(NC(=O)CCC(=O)O)sc2c1CCCCC2 | 19.9% |
| Nc1nc(Nc2ccccc2)nc(NC2CCCCC2)c1[N+](=O)[O-] | 29.1% |
| COc1ccc(OC)c(Nc2nc(N)c([N+](=O)[O-])c(NC3CCCCC3)n2)c1 | -3.37% |
| COc1ccc(OC)c(S(=O)(=O)N2CCN(C(=O)CCc3ccccc3)CC2)c1 | -9.07% |
| Cc1cccc(C(=O)O/N=C2/CC3CCC2(C)C3(C)C)c1 (stereo not given) | 5.89% |
| CC12CCC(C/C1=N\N=C1\NC(=O)/C(=C\c3cccc(Br)c3)S1)C2(C)C (stereo not given) | 21.6% |
| COc1ccc(CC(=O)O/N=C(\N)Cc2ccc(OC)c(OC)c2)cc1 | 2.93% |
| O=C1c2ccccc2CN1C(CO)Cc1ccccc1 (stereo not given) | -7.4% |
| C/C(CCc1ccc2c(c1)OCO2)=N\NC(=O)c1ccccc1 | 1.21% |
| COCCNC(=S)N/N=C(\C)CCc1ccc2c(c1)OCO2 | 8.49% |
| O=C(N/N=C/c1ccccc1OC(=O)N1CCOCC1)c1cccs1 | 25.5% |
